# Records with an inconclusive call do not appear. The source made the active and inactive calls. Unless noted, no stated cut-off is given here; in the data, active means inhibition above about 30%; inactive means the rest.
# Legend:
# [1] = Her2 expression decrease, cell viability multiplex – SKBR3 breast tumor cells, AlphaScreen, ATP viability, primary screen (AID 461;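 active means Her2 level under about 52% in both replicate screens, with viability over 70% of control, limit read from the data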;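 on Her2 level: lower value means less Her2 protein in the cells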;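 on viability: percent of carrier control wells set as 100% viability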); conditions: SKBR3 Her2 protein level, 18-24 h, measured here: SKBR3 viability, ATP luminescence, at 10 µM
# [2] = target: Receptor tyrosine-protein kinase erbB-2 (Homo sapiens) (UniProt P04626); assay: as above; conditions: 18-24 h, at 10 µM, stronger effect = lower value
# [3] = reduced viability of SK-BR-3 breast cancer cells – cell-based, 24 h, human, pilot screen (AID 572;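 active means viability at or below 10% of carrier control in both of two separate runs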;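 further: compound exposure lasted between 18 and 24 h rather than exactly 24 h; 100% = carrier-treated control wells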); conditions: SK-BR-3 viability, CellTiter-Glo luminescence, at 10 µM, stronger effect = lower value
# [4] = HUVEC growth inhibition – cell-based, human, primary screen (AID 575;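 active means viability at or below 30% in both replicate assays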;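 further: 100% = median of untreated cell wells with 0.1% DMSO on each plate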); conditions: HUVEC proliferation, CellTiter-Glo luminescence, 72 h; at 10 µM; stronger effect = lower value
# [5] = H69AR cell proliferation blockers – human, duplicate replicates, primary screen (AID 580;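 active means viability at or under a set limit in both replicates, limit being median viability minus 3 SD, cut at about 48% in these data, passing the limit was not always enough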;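 further: 100% = mean luminescence of untreated wells and 0% = no signal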); conditions: H69AR lung tumor cells viability, ATP luminescence, 72 h; at 10 µM; stronger effect = lower value
# [6] = MRP1 drug-resistance reversers in H69AR cells – cell-based, doxorubicin co-treatment, pilot screen (AID 601;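 active means viability loss from added drug above about 55%, and viability with drug at most 40%, in both replicates, limit read from the data, passing the limit was not always enough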); conditions: CellTiter-Glo, 72 h, at 10 µM; for differential viability (reversal): stronger effect = higher value
# [7] = yeast transport mutant growth inhibition pilot in 384-well plates, post-Golgi transport modulator project (AID 636; in the data active means inhibition above about 31%); conditions: absorbance 615 nm, about 18 h, stronger effect = higher value
# [8] = growth suppression of yeast trafficking mutant, preliminary HTS, modulators of trafficking downstream of Golgi apparatus project, 1536-format plate, OD 615 nm (AID 637); conditions: yeast transport mutant growth, absorbance 615 nm, 18 h; stronger effect = higher value
# [9] = S. cerevisiae growth inhibition in permissive medium (OD615), pilot counter-assay for S. cerevisiae lifespan shortening project, permissive growth control (AID 705;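 active means growth inhibition above 25% in both replicates, a cutoff set 3 SD above the mean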); conditions: OD615, 24 h, at 10 µM, stronger effect = higher value
# [10] = S. cerevisiae growth inhibition in restrictive medium, OD615, pilot screen, restrictive growth control, yeast lifespan reduction project (AID 706;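 active means growth inhibition above a set limit, 3 SD over mean compound inhibition, in both replicates, cut at about 43% in these data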;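 further: modified DeaD lifespan yeast strain shifted to restrictive glucose medium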); conditions: OD615, 48 h, at 10 µM, stronger effect = higher value
# [11] = doxorubicin toxicity protection in MRP-1 cells – H69AR cells, CellTiter-Glo, duplicate, MRP-1 activator project, pilot screen (AID 807;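 active means viability increase at or above a cutoff of the median across tested compounds plus 3 SD, cut at about 8.5% in these data, passing the limit was not always enough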;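 further: compound pretreatment 18-22 h then 72 h combined with doxorubicin; 0% = doxorubicin alone and 100% = vehicle without doxorubicin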); conditions: H69AR viability with doxorubicin, CellTiter-Glo luminescence; at 10 µM; stronger effect = higher value
# [12] = viability of HCT116 without oncogenic beta-catenin – human colon tumor cells, pilot screen (AID 823;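 active means cell viability at or below a set limit in both duplicate runs, the limit being the all-compound median minus 4 SD, cut at about 23% in these data, passing the limit was not always enough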;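 further: 0% = wells killed by 20 µM Hyamine and 100% = untreated DMSO cell wells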); conditions: HCT116 beta-catenin knockout viability, CellTiter-Glo, 60 h; at 10 µM; stronger effect = lower value
# [13] = viability of PTEN-null HCT116 cells – cell-based, HCT116 clonal line, CellTiter-Glo, pilot screen (AID 824;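 active means viability at or below 27.92% in each of two runs, the all-compound median minus 4 SD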;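 further: 0% = 20 µM Hyamine control and 100% = vehicle cell control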); conditions: HCT116 PTEN-deleted viability, 60 h, at 10 µM, stronger effect = lower value
# [14] = RAM pathway blockade in budding yeast – dse1pr::URA3 reporter, 5-FOA selection, pilot screen (AID 869;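 active means inhibition over a set limit, the all-compound mean plus 3 SD, in both replicate runs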;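 further: 0% = DMSO wells with no growth and 100% = 10 µM 1-NA-PP1 with full growth; RAM network block rescues cells from 5-FOA so hits raise OD615 growth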); conditions: S. cerevisiae dse1pr::URA3 5-FOA growth, OD615, 2 d; at 10 µM; stronger effect = higher value; strain carries analog-sensitive mutant Cbk1 kinase
# [15] = RAM signaling pathway blockade in yeast – S. cerevisiae, Pdr1DBD-CYC8 efflux-inhibited sensitized strain, primary screen (AID 1298;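 active means RAM network inhibition above 8.4% in each of two replicates, 3 SD over the compound average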;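 further: 0% = DMSO untreated cells without growth and 100% = 10 µM 1-NA-PP1 full growth; higher means more yeast growth rescued from 5-FOA killing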); conditions: S. cerevisiae cbk1-as DSE1-URA3 strain, 5-FOA growth OD615, 2 d; at 50 µM; stronger effect = higher value
# [16] = H69AR cells + 2 uM doxorubicin, measured here: viability with 2 uM doxorubicin, stronger effect = lower value
# [17] = H69AR cells, compound alone cytotoxicity
# Sequence of Receptor tyrosine-protein kinase erbB-2 (Homo sapiens) (P04626 whole entry, looked up): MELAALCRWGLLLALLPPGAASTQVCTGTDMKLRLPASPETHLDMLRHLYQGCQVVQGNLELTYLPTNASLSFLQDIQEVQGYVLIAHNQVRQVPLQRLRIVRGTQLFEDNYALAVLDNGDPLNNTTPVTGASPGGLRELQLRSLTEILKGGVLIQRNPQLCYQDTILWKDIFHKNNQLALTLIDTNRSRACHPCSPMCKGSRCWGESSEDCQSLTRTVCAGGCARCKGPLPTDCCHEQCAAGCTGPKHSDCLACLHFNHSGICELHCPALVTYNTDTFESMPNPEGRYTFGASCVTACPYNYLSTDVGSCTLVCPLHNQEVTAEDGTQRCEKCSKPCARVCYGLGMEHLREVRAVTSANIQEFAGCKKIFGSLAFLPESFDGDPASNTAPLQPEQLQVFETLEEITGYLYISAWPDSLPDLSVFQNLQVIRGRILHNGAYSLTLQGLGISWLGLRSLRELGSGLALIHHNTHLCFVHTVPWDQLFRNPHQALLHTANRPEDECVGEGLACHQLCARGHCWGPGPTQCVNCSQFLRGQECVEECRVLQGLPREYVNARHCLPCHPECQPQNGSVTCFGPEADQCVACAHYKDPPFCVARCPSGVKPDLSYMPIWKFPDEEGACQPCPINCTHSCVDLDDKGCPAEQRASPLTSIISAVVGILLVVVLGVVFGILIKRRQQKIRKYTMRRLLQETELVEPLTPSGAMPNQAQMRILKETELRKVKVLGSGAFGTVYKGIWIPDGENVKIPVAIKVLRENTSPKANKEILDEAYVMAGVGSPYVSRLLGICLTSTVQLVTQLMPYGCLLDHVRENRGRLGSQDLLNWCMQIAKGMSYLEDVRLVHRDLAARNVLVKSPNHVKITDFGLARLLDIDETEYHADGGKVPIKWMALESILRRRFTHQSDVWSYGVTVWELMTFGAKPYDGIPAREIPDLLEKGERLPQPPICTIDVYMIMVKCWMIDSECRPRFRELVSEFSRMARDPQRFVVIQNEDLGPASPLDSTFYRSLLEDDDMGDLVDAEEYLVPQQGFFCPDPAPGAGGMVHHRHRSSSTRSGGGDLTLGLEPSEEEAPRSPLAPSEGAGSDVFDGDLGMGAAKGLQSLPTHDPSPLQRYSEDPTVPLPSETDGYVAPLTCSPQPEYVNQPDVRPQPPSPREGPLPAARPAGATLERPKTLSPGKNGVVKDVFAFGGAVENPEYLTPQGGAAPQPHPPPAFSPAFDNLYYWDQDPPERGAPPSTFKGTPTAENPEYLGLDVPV
SMILES,viability [1],Her2 level [2],viability [3],viability [4],viability [5],differential viability (reversal) ([6]; H69AR cells + 2 uM doxorubicin),"viability [6, 16]","viability [6, 17]",inhibition [7],inhibition [8],growth inhibition [9],growth inhibition [10],viability increase [11],viability [12],viability [13],inhibition [14],RAM network inhibition [15]
O=C(NCc1ccccc1)C1CCN(S(=O)(=O)c2cccc3cccnc23)CC1,96.5%,104% (inactive),96.5% (inactive),99% (inactive),98.2% (inactive),2.76% (inactive),95.4%,98.2%,0.67% (inactive),-2.79% (inactive),0.255% (inactive),-4.87% (inactive),-2.29% (inactive),99.2% (inactive),96.3% (inactive),1.52% (inactive),-0.57% (inactive)
CCOC(=O)c1cccc(NC2c3ccccc3C(=O)N2Cc2ccco2)c1 (stereo not drawn),98.5%,98% (inactive),98.5% (inactive),76.2% (inactive),82.1% (inactive),-6.29% (inactive),88.4%,82.1%,-3.6% (inactive),-0.83% (inactive),2.55% (inactive),1.38% (inactive),-5.15% (inactive),64.7% (inactive),74.6% (inactive),2.4% (inactive),8.31% (inactive)
COc1cc(NC(=O)C2C3C=CC(C3)C2C(=O)O)c(OC)cc1Cl (stereo not drawn),86%,95% (inactive),86% (inactive),98.4% (inactive),98.3% (inactive),4.4% (inactive),93.9%,98.3%,-2.16% (inactive),-3.61% (inactive),-4.4% (inactive),-20.4% (inactive),-1.99% (inactive),101% (inactive),91.8% (inactive),2.7% (inactive),1.54% (inactive)
Cc1c(C(=O)OC2CCC(C)CC2)[nH]c2c1C(=O)CCC2 (stereo not drawn),69.5%,78% (inactive),69.5% (inactive),87.6% (inactive),86.8% (inactive),-4.38% (inactive),91.2%,86.8%,5.07% (inactive),1.97% (inactive),-11.8% (inactive),-6.09% (inactive),2.52% (inactive),97.7% (inactive),92.9% (inactive),1.67% (inactive),3.39% (inactive)
Cc1ccc(NC(=O)CN(c2ccc3c(c2)OCO3)S(=O)(=O)c2c(C)n[nH]c2C)cc1,92%,83% (inactive),92% (inactive),85.1% (inactive),93.1% (inactive),1.52% (inactive),91.5%,93.1%,-5.73% (inactive),2.33% (inactive),-13.4% (inactive),-19.2% (inactive),2.09% (inactive),95.7% (inactive),96.9% (inactive),3.25% (inactive),5.15% (inactive)
CC1=C(C(=O)OC2CCCC2)C(c2ccc(C)o2)C2=C(CC(c3cccs3)CC2=O)N1 (stereo not drawn),148%,108% (inactive),148% (inactive),75.1% (inactive),74.8% (inactive),13.3% (inactive),61.5%,74.8%,-1.17% (inactive),-11% (inactive),-3.79% (inactive),-19.9% (inactive),-4.36% (inactive),46.3% (inactive),58.9% (inactive),1.68% (inactive),2.7% (inactive)
COc1ccc(NC(=O)CSc2nnc(-c3ccccc3)n2N)cc1,97.5%,87.5% (inactive),97.5% (inactive),94.7% (inactive),93.6% (inactive),17.2% (inactive),76.4%,93.6%,-7.87% (inactive),-0.16% (inactive),0.265% (inactive),3.57% (inactive),0.58% (inactive),101% (inactive),108% (inactive),1.12% (inactive),3.84% (inactive)
CCSC1=C(C#N)C(c2ccccc2OC)CC(=O)N1 (stereo not drawn),92%,97.5% (inactive),92% (inactive),86.3% (inactive),99.8% (inactive),6.97% (inactive),92.8%,99.8%,-1.73% (inactive),-2.33% (inactive),-3.36% (inactive),0.71% (inactive),0.28% (inactive),94.1% (inactive),91.6% (inactive),1.78% (inactive),1.8% (inactive)
Cc1cc(C)nc(NC2=NCC(=O)N2c2ccccc2Br)n1,93%,93.5% (inactive),93% (inactive),101% (inactive),89.8% (inactive),-10.2% (inactive),100%,89.8%,-7.07% (inactive),-2.33% (inactive),-2.53% (inactive),4.3% (inactive),-0.37% (inactive),95.4% (inactive),100% (inactive),2.06% (inactive),8.53% (inactive)
Nc1nc2n(n1)C(c1c(F)cccc1Cl)CC(c1ccc(F)cc1)N2 (stereo not drawn),102%,91.5% (inactive),102% (inactive),103% (inactive),86.2% (inactive),-3.43% (inactive),89.6%,86.2%,-5.2% (inactive),0.33% (inactive),-4.67% (inactive),0.29% (inactive),-2.4% (inactive),89.7% (inactive),86.9% (inactive),0.17% (inactive),3.18% (inactive)
COc1ccccc1N1CCN(C(=O)c2cc(C3CC3)on2)CC1,84%,110% (inactive),84% (inactive),80.8% (inactive),86.5% (inactive),-6.73% (inactive),93.2%,86.5%,-0.64% (inactive),-3.5% (inactive),-9.72% (inactive),0.825% (inactive),0.32% (inactive),98.5% (inactive),103% (inactive),0.905% (inactive),2.48% (inactive)
Cn1c(/C=N/n2cnnc2)nc2ccccc21,100%,78% (inactive),100% (inactive),105% (inactive),83.4% (inactive),-14.4% (inactive),97.8%,83.4%,-0.26% (inactive),-5% (inactive),-4.11% (inactive),-2.04% (inactive),-3.76% (inactive),94% (inactive),94.2% (inactive),0.41% (inactive),5.84% (inactive)
CCOc1ccc(NC(=O)CN(c2cc(C)cc(C)c2)S(=O)(=O)c2c(C)noc2C)cc1,94%,90.5% (inactive),94% (inactive),85.2% (inactive),74.7% (inactive),0.455% (inactive),74.2%,74.7%,1.67% (inactive),-1.83% (inactive),-19.5% (inactive),-16.8% (inactive),-3.54% (inactive),102% (inactive),97.2% (inactive),2.2% (inactive),8.99% (inactive)
O=C(c1sc2ccccc2c1Cl)N(Cc1cccs1)C1CCS(=O)(=O)C1 (stereo not drawn),100%,100% (inactive),100% (inactive),73.2% (inactive),85.5% (inactive),3.69% (inactive),81.8%,85.5%,1.07% (inactive),0.17% (inactive),-7.52% (inactive),-11.5% (inactive),-4.05% (inactive),92.2% (inactive),86.5% (inactive),0.395% (inactive),7.16% (inactive)
O=C(NC1CCCCCC1)c1c(F)c(F)c(F)c(F)c1F,76.5%,92% (inactive),76.5% (inactive),78.9% (inactive),101% (inactive),15.7% (inactive),85.2%,101%,0.26% (inactive),-8.67% (inactive),4.54% (inactive),7.52% (inactive),-3.82% (inactive),91.8% (inactive),93.5% (inactive),1.01% (inactive),-1.79% (inactive)
Cc1cc(C)nc(SCc2csc(N)n2)n1,89.5%,85% (inactive),89.5% (inactive),89.6% (inactive),90.1% (inactive),-4.05% (inactive),94.1%,90.1%,-0.26% (inactive),-2.67% (inactive),3.96% (inactive),14.9% (inactive),1.21% (inactive),105% (inactive),99.6% (inactive),0.605% (inactive),4.19% (inactive)
O=C1CCCCCC1C1(O)C(=O)Nc2ccccc21 (stereo not drawn),100%,96.5% (inactive),100% (inactive),87.9% (inactive),95.7% (inactive),1.21% (inactive),94.4%,95.7%,-4.68% (inactive),-1.67% (inactive),-0.65% (inactive),-10.4% (inactive),-2.3% (inactive),99.7% (inactive),95% (inactive),1.43% (inactive),1.29% (inactive)
COc1ccc(NC(=O)C2CCCN2S(=O)(=O)c2cccc3cccnc23)c(OC)c1 (stereo not drawn),96%,106% (inactive),96% (inactive),90.5% (inactive),95% (inactive),-0.87% (inactive),95.9%,95%,91.4% (active),84.7% (active),98.5% (active),95.7% (active),-2.76% (inactive),91.6% (inactive),84.3% (inactive),0.91% (inactive),-1.73% (inactive)
COc1ccc(C2C(C(=O)N3CCC(C)CC3)c3ccccc3C(=O)N2C)cc1 (stereo not drawn),109%,112% (inactive),109% (inactive),108% (inactive),94.9% (inactive),-1.18% (inactive),96.1%,94.9%,1.23% (inactive),9.84% (inactive),-17% (inactive),-12% (inactive),-2.5% (inactive),83.3% (inactive),82.9% (inactive),2.41% (inactive),7.41% (inactive)

# Reference: PubChem BioAssay
